# The full ranking holds about 33,000 sequences; the median of “E-score (-0.5 to 0.5)” is about -0.016, and the highest 2% start at about 0.32. Many of the other results were omitted from the sample, so the highest values are more common in it than they were.
# Molecular target: T1, Stp1 (UniProt B3LFK1)
# T1 sequence: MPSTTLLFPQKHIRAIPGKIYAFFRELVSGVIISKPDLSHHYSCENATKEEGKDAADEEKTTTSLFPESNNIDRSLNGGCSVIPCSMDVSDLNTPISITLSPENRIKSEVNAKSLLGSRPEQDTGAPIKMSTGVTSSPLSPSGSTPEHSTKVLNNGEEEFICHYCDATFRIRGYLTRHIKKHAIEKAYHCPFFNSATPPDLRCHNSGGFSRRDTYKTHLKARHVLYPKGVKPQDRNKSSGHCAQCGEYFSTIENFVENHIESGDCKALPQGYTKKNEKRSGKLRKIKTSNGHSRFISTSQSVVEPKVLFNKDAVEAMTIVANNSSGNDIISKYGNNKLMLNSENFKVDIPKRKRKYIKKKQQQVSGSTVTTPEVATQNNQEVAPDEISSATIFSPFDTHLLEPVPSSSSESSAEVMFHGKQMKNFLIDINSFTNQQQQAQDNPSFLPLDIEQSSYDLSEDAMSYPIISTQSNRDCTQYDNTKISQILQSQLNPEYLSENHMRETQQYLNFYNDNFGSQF
# Experiment: PBM E-score (8-mer binding enrichment) (E-score (-0.5 to 0.5)); higher = stronger / more preferred TF binding
# Settings: protein concentration: 200 nM; construct: GST-full length
# How it was run: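 For each ungapped eight-base word taken together with its reverse complement, the Universal PBM Analysis Suite assigned an E-score. Binding data came from GST-tagged yeast transcription factors, applied at about 100-200 nM, on universal all-10-mer Agilent arrays made double-stranded by primer extension. Fluorescent anti-GST marked bound protein, and scans were normalised with masliner.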
row,Sequence,PBM E-score
1,CAGATTGC,0.057
2,ATGTGCGG,0.213
3,ACGCGGCA,0.479
4,GATTGTCC,-0.0756
5,CAAGGCCG,0.103
6,ACGCGCCT,0.34
7,CGTCTTAC,-0.0611
8,AGACGGGG,-0.154
9,CCCGTACC,0.191
10,AGCCTCGC,0.0691
11,GATGCAGA,-0.0503
12,AATTGCCC,0.0223
13,CGGCTCTA,0.425
14,GAAAAGAA,0.0978
15,AGGGCGGC,0.14
16,AATCGTAC,0.12
17,AGTTATCG,0.106
18,GACCAGCC,-0.259
19,AGCCGGCA,0.0341
20,ATAATGCC,0.325
21,AGACGGCC,0.121
22,CAGCATCC,-0.252
23,CTTGGTTC,0.197
24,TACGGCAA,0.449
25,ACGCCTTG,0.348

row,Sequence,PBM E-score
1,AGGCACCC,-0.00944
2,TCGCCGAA,0.105
3,ATCTAGCG,-0.0611
4,CACGCGGC,0.459
5,AGCAGGCA,-0.0398
6,CGCGGTGA,0.0941
7,GCCGTCTA,0.429
8,ACGTACGC,-0.023
9,ACGGCAAA,0.45
10,AAGACGGG,0.0493
11,AAAGCCGT,0.386
12,CTGCATTC,-0.111
13,GCGGCTTA,0.234
14,CAGAGCCC,-0.0943
15,ACCGCGCT,0.077
16,GCCTAGCC,0.0204
17,AGCGCGCC,0.196
18,CCGAGGCA,0.179
19,ACTGCGGC,0.381
20,CATGCCGA,0.188
21,CCTCTACC,-0.24
22,ACTGGTCA,-0.105
23,GCAGCGGC,0.32
24,CGGCCGTC,0.16
25,CAGCCGCG,0.259

row,Sequence,PBM E-score
1,CCACGGCA,0.46
2,CCCGCAGA,0.06
3,CCATAAAG,-0.0597
4,ATCGGCCG,0.15
5,AGAAGGCG,0.2
6,ACGGCAAT,0.45
7,ATGCCGAA,0.311
8,CTCGCCTC,0.00469
9,CATAATGC,0.0509
10,ACCGTAAC,0.0376
11,AAAAACGC,0.125
12,CCGCCGAG,0.083
13,CGGCGTTA,0.454
14,GAAACCTA,-0.22
15,ACGGGTGC,0.105
16,AAGGCATG,0.158
17,ATGGCACG,0.354
18,CCCGGCTC,-0.238
19,CCGTGCAG,0.315
20,GTTGGGTA,-0.109
21,CCACGGAA,0.198
22,CACGGCCG,0.338
23,CGGCGATC,0.373
24,CATAAGGG,-0.0274
25,AGCGGCCC,-0.00454

row,Sequence,PBM E-score
1,AGCGAACT,0.00922
2,CGGCGTCA,0.399
3,AGGCCTCC,-0.164
4,ACGCGGGA,0.0444
5,AGATGCAA,-0.0126
6,CTGGCGCA,-0.0136
7,AGGCGCAC,0.179
8,AGGCAAAA,0.344
9,CGCCGTAC,0.487
10,CAACCTGG,-0.101
11,ACAACGGC,0.308
12,CGCGGCAA,0.424
13,CCGCATTC,0.105
14,AGGCACAC,0.0169
15,TCGGCAAA,0.0291
16,CGCGCGGC,0.483
17,ATGGCATG,0.22
18,GCGCGGCA,0.483
19,AATTCTCC,0.0125
20,GCCTTGCA,0.33
21,AAGTTAGG,0.0337
22,AGGCGAGA,-0.0565
23,CAACGGTA,-0.266
24,AGTAGCTA,-0.16
25,AAATAAGG,0.0174

row,Sequence,PBM E-score
1,CCGGCTAC,0.0509
2,AAATGCCT,0.285
3,ACTATTCC,0.0191
4,CCCGTTTA,0.185
5,ACCGACGA,-0.0695
6,CGGCGAGA,0.325
7,ATGTGGCC,0.0349
8,ACCGGCGT,0.0951
9,ACGCGCGA,0.105
10,CGGAAACA,-0.0866
11,ACGTTTAA,0.12
12,ATTTCGCC,0.336
13,GTGCGGAA,0.132
14,GAGATTAC,-0.0779
15,ACACGCCC,-0.181
16,TATATATA,0.345
17,AGCGCGAC,-0.149
18,AAAAGAAC,0.0475
19,AGCCGCGG,0.376
20,ACGGCACA,0.479
21,AAGCAGGC,-0.277
22,ACACACGA,0.135
23,ATTGATTA,0.338
24,CATATAAG,0.118
25,GCCATCGA,0.0584

row,Sequence,PBM E-score
1,TCCCAGGA,-0.255
2,AGGCACCG,0.272
3,ACAGGTAG,-0.126
4,CGGCGACG,0.349
5,ATATATTA,0.329
6,AGGCATAG,0.15
7,AAAGGCAG,0.172
8,GGCGGAAC,0.125
9,CTGGCACA,-0.187
10,ACCACGGG,-0.0439
11,ATGCTGAC,-0.0531
12,AAGCTAAG,-0.136
13,GCTGGTCC,-0.253
14,GAGCCGTA,0.468
15,CACCGCAA,0.0442
16,AAACTGGT,-0.0925
17,AGTTGATG,-0.0271
18,ATGGCTCG,-0.0567
19,CCCGTATA,0.12
20,AGCTGCAC,-0.111
21,ATTGCCCG,-0.0444
22,ACATAAAC,0.129
23,GTGCCGAA,0.322
24,CAGGCGCA,-0.031
25,TACTGCGA,-0.159

row,Sequence,PBM E-score
1,ACTCAAGA,-0.0476
2,CAAAGGGG,-0.262
3,CCTACCTA,-0.0899
4,ACAAAGTG,-0.0329
5,CGTGCCGA,0.352
6,CTGACCAG,-0.136
7,ATCGCGCA,-0.0273
8,CATCGCCC,-0.0878
9,CAAATGCC,0.227
10,CCGCCTTA,0.201
11,ACCGTCGC,0.0157
12,GCTTTGTA,0.135
13,CTAAGAGC,-0.0921
14,GCAACGGA,0.228
15,CTTATAAA,0.115
16,GAGCGGCC,0.156
17,ACCCGCGC,0.232
18,ATAAATGG,0.0779
19,GGCAAAAA,0.388
20,CGAGCCTA,-0.0212
21,AACTGAGC,-0.0352
22,CGTACGGA,0.302
